# Records with an inconclusive call do not appear. Entries that show only a call come without a potency. Active and inactive are the calls of the source. Calls come from the whole dose curve; as a rule, active = well fitted inhibition curve with a large enough effect; inconclusive = small, poorly fitted or top-dose-only effect; inactive = no such curve, though single readings can be large or run the other way.
# What was measured:
# [1] = test system: Zika virus NS2B-NS3 protease (unlinked complex); experiment: Primary screen GU Rhodamine qHTS for Zika virus inhibitors: Unlinked NS2B-NS3 protease assay (AID 1347159); note: nearly all actives have a fitted effect of over 60% in size
# In short: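 Noncovalent NS2B hydrophilic domain–NS3 protease domain complex (25 nM) preincubated 15 min at room temperature with compounds (up to 114 microM) in 10 mM Tris-HCl pH 8.0, 0.01% Tween 20; 1.5 microM Rhodamine110 substrate added, fluorescence change over 15 min fitted to Hill equation.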
# [2] = test system: Zika virus NS2B-NS3 protease (linked construct); experiment: Primary screen NINDS Rhodamine qHTS for Zika virus inhibitors (AID 1347160); note: nearly all actives have a fitted effect of over 55% in size
# In short: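 Purified linked NS2B-NS3 protease (NS2B hydrophilic domain joined to NS3 protease by flexible linker), 25 nM in 10 mM Tris-HCl pH 8.0, 0.01% Tween 20. Compounds titrated, 15 min preincubation at room temperature; 1.5 microM Rhodamine110 substrate, FITC fluorescence change over 15 min.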
# Potency is the fitted concentration of half-maximal effect.
SMILES,Potency [1],Potency [2]
CCNc1nc(Nc2cc(F)c(C(=O)N3CCOCC3)cc2OC)ncc1C(F)(F)F,inactive,inactive
COc1ccc(-c2csc(NC(=O)[C@H]3CCCCN3S(=O)(=O)c3ccc(C)cc3)n2)cc1,inactive,inactive
Nc1ncnc2c1c(-c1ccc(Oc3ccccc3)cc1)nn2[C@@H]1CCCNC1,inactive,inactive
CCn1nc(C2CCN(C(=O)CCO)CC2)nc1-c1cnc(N)c(-c2nnc(C(C)(C)C)o2)n1,inactive,inactive
COC1=CC(=O)C[C@@H](C)[C@@]12Oc1c(Cl)c(OC)cc(OC)c1C2=O,inactive,inactive
COc1cc2c(cc1OC)CN(C(=O)/C=C/c1c(-c3ccccc3)n(C)c3ncccc13)CC2,inactive,inactive
COC(=O)c1sccc1S(=O)(=O)Nc1ccc(Nc2ccccc2)cc1OC,inactive,inactive
Cc1cc2c(N3CCCC3)nc(N3CCCC3)nc2n1C,inactive,inactive
COc1cc([C@H]2O[C@H](c3cc(OC)c4c(c3)OCO4)[C@H](C)[C@H]2C)cc(OC)c1OC,inactive,inactive
COC1CC(O[C@H]2CC[C@]3(C)C4CC[C@]5(C)C(C6=CC(=O)OC6)=CCC56OC46CC[C@@H]3C2)OC(C)C1O[C@@H]1O[C@H](CO[C@@H]2O[C@H](CO)[C@@H](O)[C@H](O)[C@H]2O)[C@@H](O)[C@H](O)[C@H]1O (some centres undefined),inactive,inactive
CCN(c1cc(-c2ccc(CN3CCOCC3)cc2)cc(C(=O)NCc2c(C)cc(C)[nH]c2=O)c1C)C1CCOCC1,inactive,inactive
CC1=C2C[C@@]3(C)C(CCC[C@@H]3C)C(O)C2OC1=O (some centres undefined),inactive,inactive
C=CC(=O)N1CCCC(n2nc(-c3ccc(Oc4ccccc4)cc3)c3c(N)ncnc32)C1 (centres undefined),inactive,inactive
CN1CCN(c2ccc(Nc3cc(-c4cccc(-n5ccc6cc(C7CC7)cc(F)c6c5=O)c4CO)cn(C)c3=O)nc2)CC1,inactive,inactive
Cc1csc2c(N[C@@H](C)CN3CCN(S(=O)(=O)c4ccc(Cl)c(Cl)c4)CC3)ncnc12,inactive,inactive
C=C1CC2OC(=O)C(=C)C2C(OC(=O)/C(C)=C\C)CC2(C)OC1=CC2=O (centres undefined),inactive,inactive

SMILES,Potency [1],Potency [2]
Cc1ccc(C(=O)Nc2ccc(CN3CCN(C)CC3)c(C(F)(F)F)c2)cc1C#Cc1cnc2[nH]ncc2c1,inactive,inactive
C[C@@H](c1ccc2nccn2c1)n1nnc2ncc(-c3cnn(C)c3)nc21,inactive,inactive
CC(C)=C1C[C@@]2(C)C(=CC1=O)CC[C@@H](OC(=O)/C(C)=C/CO)[C@@H]2C,inactive,inactive
CC(C)c1c(O)ccc2c1CC[C@H]1C(C)(C)CCC[C@]21C,14.1 µM (active),22.4 µM (active)
CN(CC1COCCO1)S(=O)(=O)Nc1ccc2ccc3ncc(-c4cnn(C)c4)cc3c(=O)c2c1 (centres undefined),inactive,inactive
Cc1onc(-c2ccccc2)c1C(=O)N1CCN(c2ccc([N+](=O)[O-])cc2Cl)CC1,inactive,inactive
COc1ccc(NC(=O)c2ccc(-c3ccc(-c4nnc(C)o4)cc3C)cc2)cc1N1CCN(C)CC1,inactive,inactive
O=C(Nc1ccc2[nH]nc(-c3ccncc3)c2c1)[C@@H]1CCN(CC(=O)N2CCN(c3ccc(-c4ncccn4)cc3)CC2)C1,inactive,inactive
CN(C)CCOc1cc(NS(=O)(=O)c2c(Cl)cc(C(F)(F)F)cc2Cl)ccc1Cl,5.62 µM (active),inactive
C/C=C(\C)C(=O)O[C@H]1C=CC(=O)O[C@H]1/C=C/[C@@H](O)[C@H](C)O,inactive,inactive
COc1cc(-c2nc(N[C@H](CO)Cc3ccccc3)ccc2C(=O)NCCOc2ccccc2)cc(OC)c1OC,inactive,inactive
O=C(c1ccc(OC(F)F)c(C#Cc2ccccn2)c1)N1Cc2cccnc2C1,inactive,inactive
N#Cc1cc(CN2CCC(Nc3ncnc4sc(Cl)cc34)CC2)ccc1F,inactive,inactive
Oc1cccc(C2NC(=S)Nc3cccc(F)c32)c1 (centres undefined),inactive,inactive
CN(C)CCN(Cc1ccc(-c2ccc(CNCCc3ccccc3)cc2)cc1)C(=O)CCC1CCCC1,inactive,inactive
CC(CCC1(O)OC2CC3C4CC=C5C[C@@H](O[C@@H]6O[C@H](CO)[C@@H](O[C@@H]7O[C@@H](C)[C@H](O)[C@@H](O)[C@H]7O)[C@H](O)[C@H]6O[C@@H]6O[C@@H](C)[C@H](O)[C@@H](O)[C@H]6O)CC[C@]5(C)C4CC[C@]3(C)[C@@]2(O)[C@@H]1C)CO[C@@H]1O[C@H](CO)[C@@H](O)[C@H](O)[C@H]1O (some centres undefined),inactive,inactive

# — PubChem BioAssay (NCATS)
